Data on 20 compounds can be found in PubChem BioAssay (NCI).

SMILES strings stand for the structures. Values joined by “and” are separate entries in the source; they are usually repeats but may differ in a detail not shown here. Identical values can stand only once. The panel holds about 79,000 compounds, 15% with a hit somewhere; the sample as a whole holds those more often. A number with no mark means an inactive call. Active and inactive are the calls of the source. No stated cut-off is given here; in the data, active means growth inhibition above about 70%; inactive means the rest.

Test [1] can be described thus: NCI Yeast Anticancer Drug Screen. Data for the rad50 strain (AID 155).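 Further: 0% = growth of vehicle-only cultures of the same strain.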 As to conditions: S. cerevisiae rad50 strain growth inhibition, active compounds read high; at 50.0 µM unless noted. The method in brief:
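Genetically altered yeast (DNA repair pathway); compound treatment; growth inhibition vs vehicle ctrl.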

Test [2] in a line: NCI Yeast Anticancer Drug Screen. Data for the mec2-1 strain (AID 157). The following applies: S. cerevisiae mec2-1 strain, active compounds read high; at 50.0 µM unless noted. In outline:
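Mutant yeast (mec2-1) grown with compound; growth inhibition relative to vehicle control reported.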

A short description of test [3]: NCI Yeast Anticancer Drug Screen. Data for the sgs1 mgt1 strain (AID 161).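 Further: 0% = growth of cultures given vehicle only.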 As to conditions: S. cerevisiae sgs1 mgt1 strain, active compounds read high; at 50.0 µM unless noted. The method in brief:
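Growth of a repair-deficient yeast mutant was monitored after compound treatment and expressed as inhibition relative to vehicle-treated cultures.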

A short description of test [4]: NCI Yeast Anticancer Drug Screen. Data for the cln2 rad14 strain (AID 165).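 Further: 0% = growth equal to vehicle treated cultures.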 The following applies: S. cerevisiae cln2 rad14 strain, active compounds read high; at 50.0 µM unless noted. The method in brief: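 Readout is yeast growth inhibition versus vehicle-treated controls, using a strain with cln2 and rad14 alterations exposed to compound.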
Test [5] in a line: NCI Yeast Anticancer Drug Screen. Data for the bub3 strain (AID 167). As to conditions: S. cerevisiae bub3 mutant strain, active compounds read high; at 50.0 µM unless noted. In outline:
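Yeast carrying a defined mutation is treated with each compound, and growth is compared with that of vehicle-exposed cells to give inhibition.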

A short description of test [6]: NCI Yeast Anticancer Drug Screen. Data for the mlh1 rad18 strain (AID 175). As to conditions: S. cerevisiae mlh1 rad18 strain growth inhibition, active compounds read high; at 50.0 µM unless noted. The method in brief:
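Genetically defined yeast (DNA repair-deficient) exposed to compounds; growth inhibition determined relative to vehicle.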

Take `O=C1NCC2(CCNCC2)N1`: the growth inhibition in test [1] is -10.3%; in test [2], 16.7%; in test [3], 6.45%; in test [4], 15.6%; in test [5], 11.1%; in test [6], -70.6%.

On to `CCCCCCCCCCCC(=O)CCCCCCCCCCCC(=O)OC`, for which the growth inhibition in test [1] is 2.15%; in test [2] it was 15.4%; in test [3] it was 17.1%; in test [4], 14.2%; in test [5], 45%; in test [6], -2.35%.

As for `Oc1ccc(-c2nc(-c3cccnc3)c(-c3ccc(F)cc3)[nH]2)cc1`, the growth inhibition in test [1] was 5.2%; in test [2] it was -13.7%; in test [3] it was 12.8%; in test [4], 8.55%; in test [5] it was 12.5%; in test [6], 57.8%.

Regarding `Cc1ccc2nc(NC(=O)C(=O)C(C#N)c3nc4ccccc4s3)sc2c1` (stereo not given), the growth inhibition is 11.2% in test [1]; 1.75% in test [2]; 19.7% in test [3]; 25.6% in test [4]; 18.5% in test [5]; 19.2% in test [6].

As to `O=CN1CCCCC1`, the growth inhibition is -43.1% and -15.2% in test [1]; -26% and -2.6% in test [2]; -3.05% and -5.15% in test [3]; 3.15% and -27.7% in test [4]; -18.9% and 0.45% in test [5]; -8.8% and 0.65% in test [6].

Regarding `CCCCCCC1OC(C)C(C)O1` (stereo not given), the growth inhibition was 30.8% in test [1]; 13.7% in test [2]; 23.9% in test [3]; -5.15% in test [4]; -3.95% in test [5]; 15.4% in test [6].

Consider `CC1CC(C)NC(=S)N1` (stereo not given), for which the growth inhibition in test [1] was -16.6%; in test [2], -3.9%; in test [3] it was -9.85%; in test [4], 16.7%; in test [5], 3.25%; in test [6], -5.95%.

`COC(=O)c1ccc(COC(=O)N2C=CCC2C(=O)O)cc1` (stereo not given): the growth inhibition in test [1] was 20.2%; in test [2], -19.6%; in test [3], 13.4%; in test [4], 11.7%; in test [5] it was 4%; in test [6] it was 1.15%.

`Cc1c(OCCCOc2ccc3c(=O)cc(-c4ccccc4)oc3c2C)ccc2c(=O)cc(-c3ccccc3)oc12`: the growth inhibition in test [1] was -35.6%; in test [2], -18.1%; in test [3], -13.7%; in test [4], 31.5%; in test [5], -39.9%; in test [6], -31.8%.

Take `O=[N+]([O-])c1c[nH]c2ncnc(Cl)c12`: the growth inhibition in test [1] is 4.25%; in test [2], 0.6%; in test [3], 0.35%; in test [4], -6.8%; in test [5], -3%; in test [6], 6.8%.

`COc1ccc(C(C)c2cc(N=NC(N)=O)c(OC)cc2O)cc1` (stereo not given): the growth inhibition in test [1] is -2.7%; in test [2], -3.6%; in test [3], -4.1%; in test [4], -4.25%; in test [5] it was 16.9%; in test [6], 12.7%.

On to `COc1cc(OC)c2c(c1)C(C)(C)CCC2(C)C`, for which the growth inhibition in test [1] was 9.2%; in test [2], 2.9%; in test [3], -7.45%; in test [4], -23.4%; in test [5], 16.2%; in test [6] it was 4.4%.

As to `CCc1ccc2c(c1)CCCC2(C)C`, the growth inhibition was -2.5% in test [1]; -10.2% in test [2]; 2.25% in test [3]; -8.3% in test [4]; 0.3% in test [5]; -0.05% in test [6].

For the compound `CC(C)/C(Cl)=N/OC(=O)Nc1ccc(F)c(Cl)c1`, the growth inhibition is 37.4% in test [1]; 35.3% in test [2]; 89.3% (active) in test [3]; -1.3% in test [4]; 60.8% in test [5]; -36.8% in test [6].

Take `CC(=O)NCCc1c[nH]c2ccc(Cl)cc12`: the growth inhibition in test [1] is -33.5%; in test [2] it was 21.4%; in test [3], -27.4%; in test [4], -11.6%; in test [5] it was 26.8%; in test [6] it was -10.1%.

For `ClCCN1CCOC1=Nc1ccc2c(c1)CCCC2`, the growth inhibition in test [1] is -21.2%; in test [2] it was -16.9%; in test [3] it was 2.6%; in test [4] it was 4.4%; in test [5], -7.25%; in test [6], -49.2%.

With `CN1N=CSC12C(=O)N(c1ccccc1)C(=O)N2c1ccccc1` (stereo not given), the growth inhibition in test [1] is 0.4%; in test [2], -1.55%; in test [3] it was 0.95%; in test [4] it was 20.1%; in test [5], 3.15%; in test [6] it was -14.2%.

Regarding `Cc1ccc(S(=O)(=O)/C=C(/SC#N)C2CCCCC2)cc1`, the growth inhibition in test [1] was 32.5%; in test [2], 90.6% (active); in test [3] it was 69.5%; in test [4] it was 17.9%; in test [5] it was 83.1% (active); in test [6], 79.7% (active).

For the compound `O=C(Nc1ccc(Cl)c(Cl)c1)N(CCO)Cc1ccccc1`, the growth inhibition in test [1] was 88.7% (active); in test [2], 97% (active); in test [3], 97.2% (active); in test [4], 90% (active); in test [5], 95.5% (active); in test [6] it was 94.4% (active).

Turning to `O=S(=O)([O-])[O-].O=c1[nH]cnc2[nH]ncc12.O=c1[nH]cnc2[nH]ncc12.[Zn+2]`, the growth inhibition in test [1] is -26.2%; in test [2], 4.15%; in test [3], -15.9%; in test [4], 3.65%; in test [5], -20.8%; in test [6], -17.6%.
